Assay [1] concerns PIK3CD.
Assay [2] has as its system PLK2.
Assay [3] concerns PIK3CG.
Assay [4] deals with T1, PIK4CB.
T1 construct: gene PI4KB

Assay [5] concerns PKN1.
For assay [6], the system named is PIKFYVE.
The subject of assay [7] is PIP5K1C.
The subject of assay [8] is PRKD2.
Assay [9] has as its system T2, PKAC-beta.
T2 construct: gene PRKACB

For assay [10], the system named is PRKX.
Assay [11] deals with PRKCI.
Assay [12] has as its system PRKD1.
For assay [13], the system named is RAF1.
Assay [14] relates to RET.
Assay [15] concerns RIOK2.
Assay [16] has as its system RIOK3.

One may read the Kd as a measure of binding affinity in units of concentration.
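Note: kd values determined as follow-up on hits from a single-replicate KINOMEscan panel screen.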

Turning to `Cc1c(Cn2c(C)c(C)n3c(=O)cc(N4CCOCC4)nc23)cccc1C(F)(F)F` [GSK2328680], the equilibrium dissociation constant (Kd) in assay [1] was 0.62 µM; in assay [2] it was more than 10 µM.
In the case of `COc1cccc(NC(=O)Nc2ccc(C)c(-c3ccc(C(=O)Nc4ccncc4)cc3)c2)c1` [GSK1398474], the Kd in assay [3] was more than 10 µM.
In assay [3], `Fc1ccc(-c2nc3n(c2-c2ccncc2)CCS3)cc1` [GI98581] showed a Kd of more than 10 µM.
In the case of `NS(=O)(=O)c1cccc(N/C=C2\C(=O)Nc3ccc(S(=O)(=O)Cc4c(Cl)cccc4Cl)cc32)c1` [GSK398099], the equilibrium dissociation constant (Kd) in [4] came to 1.2 µM.
In the case of `Cc1c(Cn2c3ccccc3n3c(=O)cc(N4CCOCC4)nc23)cccc1C(F)(F)F` [GSK2306394], the Kd in [4] and in [5] was more than 10 µM in each case.
In the case of `CCc1ccc(-c2ccc3c(c2)-c2n[nH]cc2S(=O)(=O)N3C)cc1`, the Kd in assay [6] is more than 10 µM.
In the case of `CN1c2ccc(-c3ccc(C(N)=O)cc3)cc2-c2[nH]ncc2S1(=O)=O`, the figures for the Kd in [7] and in [8] were 6.4 µM and more than 10 µM, respectively.
In the case of `CS(=O)(=O)Cc1ccc(Nc2nccc(-c3c(-c4cccc(NC(=O)C5CCCCC5)c4)nn4ncccc34)n2)cc1` [GSK350559], the Kd in [7] was more than 10 µM.
`O=C1NC(=O)C(c2ccc(Cl)cc2)=C1Nc1cccc(Cl)c1` [SB-317651] had a Kd in assay [9] of more than 10 µM.
For the compound `CC[C@@H]1CO[C@H](C(=O)Nc2ccccc2)CN1c1cc(-c2ccc3c(N)n[nH]c3c2)nc(NC)n1` [GSK2376236], the equilibrium dissociation constant (Kd) in assay [5] was more than 10 µM; in [10], 0.13 µM.
The compound `CNC(=O)c1ccc(C)c(-n2c(C)cc(OCc3ccc(F)cc3F)c(Br)c2=O)c1` had a dissociation constant Kd in assay [11] of more than 10 µM.
Consider `O=C(Nc1n[nH]c2cc(-c3ccsc3)ccc12)C1CC1` [SB-732932], for which, in assay [12], the Kd is more than 10 µM.
`CNc1nc(-c2ccc3c(N)n[nH]c3c2)cc(N2C[C@@H](C(=O)Nc3ccccc3)CC[C@H]2C)n1` [GSK2298859] gave a Kd in assay [10] of 0.065 µM.
As to `Cc1ccc(NC(=O)Nc2ccc(Cl)cc2)cc1-c1ccc(C(=O)Nc2ccncc2)cc1` [GSK1398472], the Kd in assay [13] is 0.35 µM.
Still for that read-out and setting: the same measure for `Cc1ccc(NC(=O)Nc2ccc(Cl)c(C(F)(F)F)c2)cc1-c1ccc(C(=O)Nc2ccncc2)cc1` [GSK1398470]: 0.34 µM.
In assay [14], `Fc1ccc(-c2nn3cccc(F)c3c2-c2ccncc2)cc1` [GW475620] displayed a Kd of more than 10 µM.
For `CNCc1ccc2nc(NC(=O)c3ccc(C(C)(C)C)cc3)cn2c1`, the Kd in assay [15] was more than 10 µM.
Compound `Nc1cccc(-c2ccc3c(N)n[nH]c3c2)n1` [GSK2192730] yielded a Kd in [16] of 0.49 µM.
On the same count and under the same terms, to `CC(C)c1cc(-c2ccc3c(N)n[nH]c3c2)nc(N)n1` [GSK2250882] belongs 0.44 µM.

Values taken from article PMC5540273 (PLoS ONE, 2017).
